# According to PubChem BioAssay (NCI):
# Several values for one entry are separate records, joined by “and”; a condition that tells them apart may be missing. Equal entries are not always repeated. This is part of a sample that, as a whole, favours compounds with a hit. Of some 79,000 tested, about 15% had one in any assay. Unmarked numbers belong to inactive results. Activity calls are given as the source filed them. Rule as the data show it: active = growth inhibition above about 70%; inactive = the rest.
# Experiments:
# [1] = NCI Yeast Anticancer Drug Screen. Data for the rad50 strain (AID 155);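 also: 0% = growth of vehicle-only cultures of the same strain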; conditions: S. cerevisiae rad50 strain growth inhibition; at 50.0 µM; stronger effect = higher value
# Summary of the method: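 Vehicle-treated cultures provide the reference for the growth inhibition reported for compound-exposed, repair-deficient yeast.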
# [2] = NCI Yeast Anticancer Drug Screen. Data for the mec2-1 strain (AID 157); conditions: S. cerevisiae mec2-1 strain, at 50.0 µM, stronger effect = higher value
# Summary of the method: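 Compounds were applied to mec2-1 yeast cells. Their growth was then compared with that of vehicle-treated cultures to give growth inhibition.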
# [3] = NCI Yeast Anticancer Drug Screen. Data for the sgs1 mgt1 strain (AID 161);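 also: 0% = growth of cultures given vehicle only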; conditions: S. cerevisiae sgs1 mgt1 strain, at 50.0 µM, stronger effect = higher value
# Summary of the method: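 Yeast cells carrying a defined DNA-repair defect were exposed to test compounds. Growth inhibition was measured relative to vehicle-treated controls.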
# [4] = NCI Yeast Anticancer Drug Screen. Data for the cln2 rad14 strain (AID 165);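 also: 0% = growth equal to vehicle treated cultures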; conditions: S. cerevisiae cln2 rad14 strain, at 50.0 µM, stronger effect = higher value
# Summary of the method: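 Strain: cln2 rad14 yeast, altered in cell cycle control and DNA damage repair. Read-out: growth inhibition vs vehicle.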
# [5] = NCI Yeast Anticancer Drug Screen. Data for the bub3 strain (AID 167); conditions: S. cerevisiae bub3 mutant strain, at 50.0 µM, stronger effect = higher value
# Summary of the method: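 Mutant yeast screening strain plus compound; vehicle-treated cultures serve as the 0% inhibition reference.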
# [6] = NCI Yeast Anticancer Drug Screen. Data for the mlh1 rad18 strain (AID 175); conditions: S. cerevisiae mlh1 rad18 strain growth inhibition; at 50.0 µM; stronger effect = higher value
# Summary of the method: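 A repair-deficient yeast strain is exposed to test compound, and growth is scored relative to vehicle-treated controls.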
SMILES,growth inhibition [1],growth inhibition [2],growth inhibition [3],growth inhibition [4],growth inhibition [5],growth inhibition [6]
O=NNc1ncc(Cl)cc1Cl,4.9%,-23.8%,-6.05%,-4.7%,14.2%,8.65%
CC1OC(O[C@@H]2C=C3CC[C@@H]4[C@H](CC[C@]5(C)[C@@H](c6ccc(=O)oc6)CC[C@]45O)[C@@]3(C)CC2)C(O)C(O)C1O (some centres not stated),2.85%,-37.5%,-25%,13.1%,-15.9%,4.7%
O=C1NC2(CCCCC2)C(=O)N1CCCCN(CCCl)CCCl,1%,9.8%,9.2%,5.2%,21.4%,-5.85%
c1cc2c3c(cccc3c1)CC2,-22.4%,35.4%,-0.65%,-16.3%,44.4%,-14.6%
CC1(C)CN=C(Nc2ccc(F)cc2)S1,2.55%,0.6%,-17.9%,19.3%,-17.1%,-21.8%
c1ccc2c(c1)[Se]c1ccccc1[Se]2,-14.2%,-22.8%,0.65%,8.55%,23.1%,-7.45%
CCCOCC(O)C[As](=O)(O)c1cccc(Cl)c1 (configuration not stated),2.35%,3.55%,0.3%,-4.4%,10.2%,-5.55%
O.O=C(O)C(=O)O.[NH2-].[Zn],-14.6%,9.25%,-6.5%,35.1%,-2.3%,-2.05%
CCOP(=O)(OCC)/C(C#N)=C/c1ccccc1OC,40.5%,-1.3%,0.15%,-4.65%,-14.8%,27.6%
CN1CCC(OC(=O)Oc2ccccc2)(c2ccccc2)CC1,1.6%,9.6%,3.95%,33.7%,48.5%,-6.65%
C#CCOC(=O)C=[N+]=[N-],-11.7%,-6.75%,-10.6%,14.7%,3.85%,-2.1%
C=CCC1(CC=C)C(=O)N(C)C(=O)N(C)C1=O,7.25%,13.7%,-6.75%,8.45%,5.2%,-6.95%
O=C(OCc1nc2ccccn2c1[N+](=O)[O-])N(CCCl)CCCl,-42.6%,-21.5%,-35.6%,-10.8%,16.9%,-46%
CCN1C(=O)C(=C/C=C/c2ccc(OC)cc2)C(=O)N(CC)C1=S,37.4%,10.8%,46.4%,11.8%,13.8%,36.7%
Cc1ccccc1[N+](=O)[O-],19.1%,13.6%,2.5%,9.45%,-10.1%,-3.3%
C=C[CH2][Sn]([CH3])([CH3])[CH2]C=C,11.1%,4.35%,2.75%,-19.4%,-12.6%,4.75%
C#CC1(O)CCC(C(C)(C)C)CC1 (configuration not stated),10.2% and -5.45% and 20.4%,6.6% and 25.3% and -12.8%,-7.35% and -4.35% and -1.95%,7.3% and -22.6% and 7.2%,9.05% and 10.4% and -10.2%,-17.9% and -4.15% and 10.8%
CCCN(CCC)c1c([N+](=O)[O-])cc(C(=O)N(CC)CC)cc1[N+](=O)[O-],40.6%,29.8%,37.4%,13.8%,34.1%,11.3%
Cc1ccc(C(=O)C2C(c3ccccc3)N2Cc2ccccc2)cc1 (configuration not stated),13.8%,7.85%,35.4%,-10.3%,30.6%,14.7%

SMILES,growth inhibition [1],growth inhibition [2],growth inhibition [3],growth inhibition [4],growth inhibition [5],growth inhibition [6]
O=P1(N2CCOCC2)OC(c2ccccc2)=CCN1c1ccc(Cl)cc1 (configuration not stated),-8.9%,1.3%,-1.85%,-20.1%,5.2%,6.55%
NC(CO)Cc1ccccc1 (configuration not stated),-1.6% and 0.85%,0.3% and -4%,-1.45% and -4.1%,-21.6% and 4.05%,13.9% and 14.8%,2.05% and -1.35%
CC(=O)CC(C)=O.CC(=O)CC(C)=O.CC(=O)CC(C)=O.[Mn],11.2% and 10.1%,-1.45% and -5%,8% and 1.6%,10.8% and -53%,-3.1% and 3.2%,8.05% and 18.4%
CCOC(=O)/C(=C\c1cccc(F)c1)[Se]c1ccccc1,29.4%,7.15%,21.9%,8.3%,46.8%,36.6%
CC(C)CCC[C@@H](C)[C@H]1CC[C@H]2[C@@H]3CC[C@H]4C[C@H]5N[C@H]5C[C@]4(C)[C@H]3CC[C@]12C,10.6%,-21.8%,5.2%,-3.55%,-9.6%,0.1%
O=NNc1ccc(Br)cn1,-2.7%,-6.25%,5.7%,-0.85%,-0.35%,4.2%
COC1CC(OC2OC(CO)C(O)C(O)C2O)/C(=C\C#N)C(O)C1OC (configuration not stated),1.95%,-3.05%,1.8%,9.25%,2.35%,-58.2%
COC(=O)N/N=C(\C)C(CN(C)C)C(c1ccccc1)c1c(O)c2ccccc2oc1=O (configuration not stated),35.4%,28.9%,47%,34.6%,49.4%,34.1%
CCC/C=C/C=C/C(=O)OC1/C(=C/C(=O)OC)CC2CC(C(C)O)OC(=O)CC(O)CC3CC(OC(C)=O)C(C)(C)C(O)(CC4C/C(=C/C(=O)OC)CC(/C=C/C(C)(C)C1(O)O2)O4)O3 (configuration not stated),15.7%,-5.2%,-7.85%,21.3%,6.15%,23.1%
C#CCOC(C(=O)OC1CCN(C)CC1)(c1ccccc1)c1ccccc1,-3.5%,-11.8%,-6.45%,-36.9%,0.3%,-1.95%
Cc1cc(N(CCCl)CCCl)ccc1C=Nc1ccccc1F,8.3%,-5.4%,3.6%,-40.4%,6.85%,0.5%
CC1(C)N=C(N)N=C(N)N1c1ccc(CCCCc2ccccc2S(=O)(=O)F)c(Cl)c1,99.5% (active),99.7% (active),99.7% (active),99.4% (active),99.5% (active),99.7% (active)
CC1CCC2NCCNC2C1 (configuration not stated),2.45%,6.65%,-8.9%,5.35%,0.65%,23.4%
[CH3][Sb]([CH3])[S]C1OC(CO)C(O)C(O)C1O (configuration not stated),-10.3%,0.9%,29.9%,-15.8%,25.5%,-17.8%
O=C([O-])CN(CCN(CC(=O)[O-])CC(=O)O)CC(=O)O.[Fe+5].[Na+],-12.6%,-13.3%,0.35%,-35.8%,-2.85%,-8.4%
N#Cc1ccccc1Cl,8.05%,-8.4%,5.45%,20.7%,24.2%,40%
[CH3][Sn]([CH3])([CH3])[O][N+](=O)[O-],25.6%,2.65%,44.6%,2.55%,48.7%,18.9%
COc1ccc(C2=CC3=CCC4C(CCC5(C)C(O)CCC45)C3(C)CC2)s1 (configuration not stated),19.2%,11.7%,29.6%,-0.6%,-0.1%,26.1%
